Measured values from PubChem BioAssay AID1159580 (chemical genetic matrix, 2015).
The whole screen tested about 5,500 compounds, of which about 2,000 (36%) were called active. Not shown: some 18% with an inconclusive outcome. Rule as the data show it: active = normalized growth mostly below about 0.91 (no sharp cut-off); inconclusive = no clear call, values can overlap the other calls; inactive = mostly above about 0.92. Some of the results follow.

Test: chemical genetic growth profiling, strain panel (AID 1159580);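 also: tested at 20 µM; growth read once vehicle control cultures reached saturation at 30 °C; 1 = growth at the plate median or of vehicle wells; lower values mean less growth of the strain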
Settings: S. cerevisiae deletion strains, growth OD

Measured: normalized growth

CN(C)CC[C@@H](c1ccc(Cl)cc1)c1ccccn1
inactive: locus YAL040C, strain CLN3, stronger effect = lower value 1 | locus YDR363W, strain ESC2, stronger effect = lower value 1 | locus YER002W, strain NOP16, stronger effect = lower value 0.998 | locus YGR078C, strain PAC10, stronger effect = lower value 1.01 | locus YNL175C, strain NOP13, stronger effect = lower value 1.01 | locus YNL197C, strain WHI3, stronger effect = lower value 1 | locus YNL224C, strain SQS1, stronger effect = lower value 0.999 | locus YOR083W, strain WHI5 (second series), stronger effect = lower value 1.01 | locus YPL055C, strain LGE1, stronger effect = lower value 1.01
